{"source": "PubChem BioAssay (NCATS)", "note": "Records with an inconclusive call do not appear. Activity calls are given as the source filed them. The call rests on the fitted dose curve; in most records, active means well fitted inhibition curve with a large enough effect; inconclusive means small, poorly fitted or top-dose-only effect, or effect the other way; inactive means flat fitted curve, though single readings scatter. Potency means the concentration at half of the fitted maximal effect.", "data": [{"target": "Ubiquitin carboxyl-terminal hydrolase 2 (Homo sapiens) (UniProt O75604)", "sequence (O75604 whole entry, looked up)": "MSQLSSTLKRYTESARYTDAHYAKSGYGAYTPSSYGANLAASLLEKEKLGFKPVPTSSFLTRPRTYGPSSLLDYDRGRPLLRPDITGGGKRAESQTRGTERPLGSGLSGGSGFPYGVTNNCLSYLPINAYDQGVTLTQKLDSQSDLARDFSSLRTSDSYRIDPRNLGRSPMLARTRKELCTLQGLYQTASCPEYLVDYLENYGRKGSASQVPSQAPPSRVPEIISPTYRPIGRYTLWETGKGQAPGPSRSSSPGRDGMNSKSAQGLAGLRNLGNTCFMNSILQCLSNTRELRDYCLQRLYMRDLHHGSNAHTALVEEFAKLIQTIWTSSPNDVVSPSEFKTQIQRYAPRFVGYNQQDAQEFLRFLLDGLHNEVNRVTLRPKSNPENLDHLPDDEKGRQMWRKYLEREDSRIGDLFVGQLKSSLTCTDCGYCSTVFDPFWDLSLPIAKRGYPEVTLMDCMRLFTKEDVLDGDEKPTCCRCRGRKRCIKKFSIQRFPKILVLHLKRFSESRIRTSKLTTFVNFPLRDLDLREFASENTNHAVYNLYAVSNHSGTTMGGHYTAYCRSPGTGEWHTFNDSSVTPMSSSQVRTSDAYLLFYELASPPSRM", "test": "qHTS Validation Assay for Inhibitors of Ubiquitin-specific Protease USP2a Using CHOP2 as the Reporter (AID 463106)", "settings": "USP2a cleavage of CHOP2 reporter, enzymatic; series mostly up to 38.3 µM; activity, negative = inhibition: at the top concentration", "source_text": "NIH Molecular Libraries Screening Centers Network [MLSCN]\nNIH Chemical Genomics Center [NCGC]\nPI Name: Nicholson, Ben. Progenra Inc, Malvern, PA\nHomeostasis of cellular proteins is maintained through a combination of synthesis and degradation. The pathway that accounts for the majority of protein degradation is the ubiquitin-proteasomal pathway. Ubiquitin (Ub) is highly conserved in all cells and the generation of a multi-Ub chain typically targets proteins for degradation by the proteasome. However, ubiquitination is highly reversible and dynamic. Deubiquitination, the reverse process, is catalyzed through the action of enzymes referred to as isopeptidases or deubiquitinating enzymes (DUBs). This group of enzymes is collectively responsible for maintaining adequate pools of free ubiquitin and regulating the ubiquitination status of cellular proteins. The class of DUBs referred to as the ubiquitin-specific proteases (USP) family functions endoproteolytically to cleave Ub chains from a wide range of protein substrates. USP2a deubiquitinates fatty acid synthase (FASN) which has recently been identified as an emerging oncology target. To identify inhibitors of USP2a a cell-free assay was employed.\nThe reporter enzyme chosen is an enterokinase called CHOP2, which is activated when the Ub is cleaved by USP2. The free and now activated reporter can subsequently act on its reporter substrate. […] The assay was developed by Progenra, Inc. and has been licensed for sale by LifeSensors, Inc. as Ub-CHOP2-Reporter-Kit (#PR1101).\nNCGC Assay Protocol Summary:\nThe assay buffer, prepared fresh at the day of the assay, contains 20mM Tris-HCl pH 8.0, 2mM CaCl2, 2mM beta-Mercaptoethanol, 0.05% CHAPS. 3ul of 20nM (10nM final) USP2 core, which is stored on ice, is dispensed into a medium-binding black solid Kalypsys 1,536 well plate using the Kalypsys dispenser. The assay plate is then pinned with 23nL compound with the Kalypsys pintool in columns 5-48. The controls are pinned as follows: column 1 two-fold dilutions of 2M NEM in duplicate; column 2 2M NEM (final concentration 38.2mM); column 3&4 DMSO. The assay plate is incubated at RT for 30min. Subsequently, 1.5uL of 100nM (25nM final) Ub-CHOP2 and 1.5uL of 100nM (25nM final) Reporter Substrate (both stored on ice and protected from light) were dispensed into the plate using the Kalypsys dispenser. Plates were read after 60min RT incubation on a ViewLux (Perkin Elmer) plate reader using the following wavelengths Ex 485nm /Em 531nm.\nData were normalized to the to AC100 inhibition (NEM). Concentration-response curves were fitted to the normalized data and the concentration-response curves were then classified based on curve quality (r2), response magnitude and degree of measured activity. The time zero reading was used to flag fluorescence artifacts.\nKeywords: ubiquitination, deubiquitination, proteases, profluorescent, MLSMR, MLPCN, NIH Roadmap, qHTS, NCGC", "values": [{"smiles": "NC(=NCCC[C@H](N)C(=O)O)N[N+](=O)[O-]", "activity, negative = inhibition": "0.782% (inactive)"}, {"smiles": "NC1CC1c1ccccc1", "note": "(stereo not given)", "activity, negative = inhibition": "-0.559% (inactive)"}, {"smiles": "O=C1CCCN1CC#CCN1CCCC1", "activity, negative = inhibition": "-1.13% (inactive)"}, {"smiles": "COc1ccc2c(c[n+](C)c3c4cc5c(cc4ccc23)OCO5)c1OC", "activity, negative = inhibition": "-6.07% (inactive)"}, {"smiles": "NCc1cc(=O)[nH]o1", "activity, negative = inhibition": "2.81% (inactive)"}, {"smiles": "Clc1cnc(Oc2ccc(Oc3ncc(Cl)cc3Cl)cc2)c(Cl)c1", "activity, negative = inhibition": "-0.34% (inactive)"}, {"smiles": "Cc1c(C(=O)c2cccc3ccccc23)c2cccc3c2n1[C@H](CN1CCOCC1)CO3", "activity, negative = inhibition": "-10.4% (inactive)"}, {"smiles": "Clc1ccc(C(c2ccc(Cl)cc2)n2cc[n+](CC(OCc3ccc(Cl)cc3Cl)c3ccc(Cl)cc3Cl)c2)cc1", "note": "(stereo not given)", "Potency": "13.1 µM (active)"}, {"smiles": "C[N+]1(C)C2CCC1CC(OC(=O)C(CO)c1ccccc1)C2", "note": "(stereo not given)", "Potency": "inactive"}, {"smiles": "CNCCc1c[nH]c2ccc(O)cc12", "activity, negative = inhibition": "3.41% (inactive)"}, {"smiles": "O=C(N[C@H]1CN2CCC1CC2)c1ccc(Cl)cc1", "activity, negative = inhibition": "2.14% (inactive)"}, {"smiles": "CCCN(CCC)C1CCc2ccc(O)cc2C1", "note": "(stereo not given)", "activity, negative = inhibition": "0.735% (inactive)"}, {"smiles": "COC(=O)[C@@H](N)CCCN=C(N)N[N+](=O)[O-]", "activity, negative = inhibition": "-0.627% (inactive)"}, {"smiles": "CC(C)NC(C)Cc1ccc(I)cc1", "note": "(stereo not given)", "activity, negative = inhibition": "-0.673% (inactive)"}, {"smiles": "CNCCc1ccc(O)c(O)c1", "activity, negative = inhibition": "-1.07% (inactive)"}, {"smiles": "CCCN(CCC)[C@@H]1CCc2ccc(O)cc2C1", "activity, negative = inhibition": "0.916% (inactive)"}, {"smiles": "CS(=N)(=O)CC[C@H](N)C(=O)O", "note": "(stereo not given in full)", "activity, negative = inhibition": "0.638% (inactive)"}, {"smiles": "C/C=C(/C)C(=O)O[C@H]1C(C)=C2[C@H]([C@@H]1OC(=O)CCCCCCC)[C@@](C)(OC(C)=O)C[C@H](OC(=O)CCC)[C@@]1(O)[C@H]2OC(=O)[C@@]1(C)O", "activity, negative = inhibition": "-29.6% (inactive)"}, {"smiles": "CC[C@@H](C(N)=O)N1CCCC1=O", "activity, negative = inhibition": "0.333% (inactive)"}, {"smiles": "CC1=NN=C(c2ccc(N)cc2)c2cc3c(cc2C1)OCO3", "activity, negative = inhibition": "0.209% (inactive)"}, {"smiles": "CCCCc1ccc(C(=O)O)nc1", "activity, negative = inhibition": "1.34% (inactive)"}, {"smiles": "CC[C@@]1(O)C(=O)OCc2c1cc1n(c2=O)Cc2cc3ccccc3nc2-1", "activity, negative = inhibition": "-0.833% (inactive)"}, {"smiles": "C[C@@H](N)Cc1cnc[nH]1", "activity, negative = inhibition": "-1.29% (inactive)"}, {"smiles": "CCCN1CCO[C@@H]2c3cc(O)ccc3OC[C@H]21", "Potency": "inactive"}, {"smiles": "O=C(Cc1ccc(Cl)c(Cl)c1)N1CCCCC1CN1CCCC1", "note": "(stereo not given)", "activity, negative = inhibition": "-0.332% (inactive)"}, {"smiles": "NC(=O)CN1CC(O)CC1=O", "note": "(stereo not given)", "activity, negative = inhibition": "1.38% (inactive)"}, {"smiles": "c1ccc(C2(c3ccccc3)CC2C2=NCCN2)cc1", "note": "(stereo not given)", "activity, negative = inhibition": "0.0996% (inactive)"}, {"smiles": "CCCN1CCC[C@H](c2cccc(O)c2)C1", "activity, negative = inhibition": "0.557% (inactive)"}, {"smiles": "CN1C2CCC1CC(OC(=O)c1cc(Cl)cc(Cl)c1)C2", "note": "(stereo not given)", "activity, negative = inhibition": "0.957% (inactive)"}, {"smiles": "NCCc1c[nH]c2ccccc12", "activity, negative = inhibition": "-0.679% (inactive)"}, {"smiles": "C#CCOC(=O)C1=CCCN(C)C1", "activity, negative = inhibition": "0.434% (inactive)"}, {"smiles": "NCCc1c[nH]c2ccc(O)cc12", "activity, negative = inhibition": "0.926% (inactive)"}, {"smiles": "C[C@]12N[C@H](Cc3ccccc31)c1ccccc12", "activity, negative = inhibition": "-0.4% (inactive)"}, {"smiles": "NC(CCP(=O)(O)O)C(=O)O", "note": "(stereo not given)", "activity, negative = inhibition": "1.04% (inactive)"}, {"smiles": "O=C(O)Cc1cnc[nH]1", "activity, negative = inhibition": "0.471% (inactive)"}, {"smiles": "CC(C)Oc1cccnc1N(C)C1CCN(Cc2ccccc2)CC1", "activity, negative = inhibition": "-0.468% (inactive)"}, {"smiles": "O=C(O)CC[N+](=O)[O-]", "activity, negative = inhibition": "4.02% (inactive)"}, {"smiles": "S=C(NC1CCCCC1)N1CCC(c2cnc[nH]2)CC1", "activity, negative = inhibition": "-0.686% (inactive)"}, {"smiles": "C=CCN1CC[C@]23CCCCC2[C@H]1Cc1ccc(O)cc13", "note": "(stereo not given in full)", "activity, negative = inhibition": "0.77% (inactive)"}, {"smiles": "COc1cc(C(O)CN)ccc1O", "note": "(stereo not given)", "activity, negative = inhibition": "-1.41% (inactive)"}]}]}
